Source: ChEMBL document CHEMBL2218924, “A broad activity screen in support of a chemogenomic map for kinase signalling research and drug discovery” (Biochem J, 2013)

These molecules were tested against T1, Protein kinase C zeta type (Homo sapiens) (UniProt Q05513). Conditions: at 1 µM; call rule not given here.
T1 sequence (whole entry): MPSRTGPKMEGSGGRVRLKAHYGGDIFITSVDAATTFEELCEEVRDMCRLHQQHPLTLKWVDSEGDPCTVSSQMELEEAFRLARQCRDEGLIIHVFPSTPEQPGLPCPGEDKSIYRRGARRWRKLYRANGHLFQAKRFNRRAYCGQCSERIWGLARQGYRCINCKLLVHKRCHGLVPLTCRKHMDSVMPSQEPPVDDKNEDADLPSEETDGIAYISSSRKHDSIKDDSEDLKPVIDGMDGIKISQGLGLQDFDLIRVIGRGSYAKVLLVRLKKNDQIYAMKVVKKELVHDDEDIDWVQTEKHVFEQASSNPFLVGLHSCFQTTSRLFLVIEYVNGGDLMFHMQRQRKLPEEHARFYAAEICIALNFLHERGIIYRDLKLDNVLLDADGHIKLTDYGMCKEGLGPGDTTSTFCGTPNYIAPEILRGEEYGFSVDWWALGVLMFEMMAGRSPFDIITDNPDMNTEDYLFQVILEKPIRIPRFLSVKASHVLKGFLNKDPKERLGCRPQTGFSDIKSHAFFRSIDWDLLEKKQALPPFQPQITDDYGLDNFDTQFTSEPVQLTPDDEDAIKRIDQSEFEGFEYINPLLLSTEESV

Row | SMILES | residual activity
1 | COc1ccc(CNc2nc(N(CCO)CCO)nc3c2ncn3C(C)C)cc1 | 105% (inactive)
2 | O=C1NC(=O)c2c1c1c3ccccc3[nH]c1c1[nH]c3cc(Br)ccc3c21 | 98% (inactive)
3 | O=C1Nc2cc(Br)ccc2/C1=C1/Nc2ccccc2/C1=N\O | 103% (inactive)
4 | COc1cc2ncnc(Nc3ccc(NC(=O)c4ccccc4)cc3)c2cc1OC | 110% (inactive)
5 | Nc1nc(Nc2ccc(S(N)(=O)=O)cc2)nn1C(=S)Nc1c(F)cccc1F | 75% (inactive)
6 | NC(=O)c1ccc2[nH]c(-c3ccc(Oc4ccc(Cl)cc4)cc3)nc2c1 | 99% (inactive)
7 | c1ccc(-c2n[nH]c3c2oc2ccccc23)cc1 | 99% (inactive)
8 | Oc1c2ccccc2c2c3c(cccc13)N=N2 | 110% (inactive)
9 | Cc1nc2cc3nc(-c4cccs4)cnc3cc2n1C | 99% (inactive)
10 | Oc1ccc(-c2nc(-c3ccc(F)cc3)c(-c3ccncc3)[nH]2)cc1 | 113% (inactive)
11 | Oc1ccc(Nc2nc(-c3ccc(Cl)cc3)cs2)cc1 | 115% (inactive)
12 | CCN(CC)C(=O)c1ccc(Nc2nc(OCC3CCCCC3)c3nc[nH]c3n2)cc1 | 96% (inactive)
13 | O=C(Nc1cccc(Nc2cc(Nc3cccc(C(F)(F)F)c3)ncn2)c1)C1CC1 | 101% (inactive)
14 | C[C@@H](N)[C@H]1CC[C@H](C(=O)Nc2ccncc2)CC1 | 103% (inactive)
15 | CCC(=O)Nc1ccc2ncnc(Nc3cccc(Br)c3)c2c1 | 116% (inactive)
16 | CO[C@@H]1[C@H](N(C)C(=O)c2ccccc2)C[C@H]2O[C@]1(C)n1c3ccccc3c3c4c(c5c6ccccc6n2c5c31)C(=O)NC4 | 101% (inactive)
